# Bioassay records from PubChem BioAssay.
# IEC-6 tox = IEC-6 cytotoxicity, counter-screen for KLF5 inhibitors; AID 1825; 290,000 tested, 0.78% active; luminescence viability; inhibition, % at 5 µM; in the data active means inhibition above about 22%;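 further: 0% = plate median of test compound wells and 100% = cytotoxic reference compound wells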
# APP 5UTR inh = APP translation inhibition; SH-SY5Y APP 5'UTR-luciferase reporter, luminescence; inhibition, % at 2 µM; 190,000 tested, 0.82% active;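 active means inhibition above a set limit, derived from the sample mean plus 3 SD, cut at about 45% in these data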
# aSyn 5UTR inh = 5' untranslated region of α-synuclein, MLPCN primary screen; AID 1813; 300,000 tested, 0.82% active; inhibition, % (tested at 7.5 µM); alpha-synuclein 5'UTR reporter, inhibitor activity; in the data active means inhibition above about 60%;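 further: H4 neuroglioblastoma cells stably carrying SNCA 5'UTR luciferase fusion; 0% = DMSO wells and 100% = positive control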
# BaF3 parental = counter-screen for JAK2V617F inhibitors: parental Ba/F3 viability inhibitors; CellTiter-Glo ATP luminescence; inhibition, % at 5.6 µM; 220,000 tested, 1.1% active; AID 1486;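 active means inhibition above a per-campaign cutoff, the mean inhibition of all tested compounds plus 3 SD, cut at about 27% in these data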;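 further: 0% = DMSO wells and 100% = JAK Inhibitor I control wells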
# Ba/F3 V617F tox = reduce viability of Ba/F3 cells dependent on JAK2V617F | inhibition, % at 5.6 µM | Ba/F3 EpoR-JAK2V617F viability, ATP luminescence | 220,000 tested, 1.1% active;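 active means inhibition above the campaign mean plus 3 SD over all tested compounds, cut at about 24% in these data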;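 further: cytokine-independent growth of Ba/F3 cells driven by EpoR plus mutant JAK2; 0% = DMSO-treated cells and 100% = JAK inhibitor I control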
# KLF5 inhibitor = kruppel-like factor 5 inhibition; DLD-1 KLF5 promoter-luciferase reporter, luminescence; inhibition, % at 5 µM; 290,000 tested, 0.23% active; AID 1700;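 active means inhibition above a per-plate limit of that plate's mean compound inhibition plus 3 SD, cut at about 60% in these data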;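 further: 0% = DMSO wells and 100% = LY294002 at 200 µM; higher means less KLF5 promoter-driven luciferase light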
# Numbers without * were called inactive; ? = inconclusive; nt = not tested or not shown. Only some compounds are listed: those with a hit (about 2.2% of all), similar ones and a draw of the others.
SMILES,IEC-6 tox,APP 5UTR inh,aSyn 5UTR inh,BaF3 parental,Ba/F3 V617F tox,KLF5 inhibitor
CCCn1c(=O)c(C(=O)OCC)c(O)c2cc(Br)ccc21,5,-12,3,7,2,-17
Cc1ccc(-c2noc(-c3ccoc3C)n2)cc1,-3,-92,-186,5,2,-23
O=S(=O)(NCc1ccc(F)cc1)c1ccc(-c2cnc(C3CC3)o2)cc1,5,nt,2,nt,nt,-25
O=C(NCc1cccnc1)c1ccc(NC(=O)c2ccco2)cc1,4,0,-20,2,-4,-39
CN(C)c1ccc(NC2=C(Cl)C(=O)c3ccccc3C2=O)cc1,25*,94*,-116,7,4,-109
CCN1CCN(C(c2ccc(OC)cc2)C(O)C(=O)c2c[nH]c3ccccc23)CC1 (stereo not drawn),-2,-8,-3,3,0,-21
O=C(COC(=O)c1ccccc1C(=O)c1ccc(Cl)c([N+](=O)[O-])c1)NC1CC1,-7,48*,-23,-5,-2,-10
CCc1ccc(-c2nc(C(N)=O)c3[nH]c(=O)n(-c4ccccc4OC)c3n2)cc1,-1,95*,82*,10,2,-26
Cc1sc(NC(=O)CN2CCOCC2)c(C#N)c1C,-2,nt,13,-2,2,1
O=C1C(=O)N(CC2CCCO2)C(c2ccco2)/C1=C(/O)c1ccc(F)cc1 (stereo not drawn),-6,5,13,7,5,-17
Oc1c(N=NC(=S)Nc2ccccc2F)c2ccccc2n1Cc1ccccc1F,0,13,87*,5,1,-6
C=CCn1c(O)c(N=NC(=O)c2ccc3c(c2)OCO3)c2ccccc21,-2,50*,-27,-1,-3,-20
C=CC[N+](C)(C)C/C(Cl)=C(\Cl)c1ccccc1,4,19,1,27*,26*,-19
Cc1ccc(NC(=O)CSc2nc3ccccc3c3nc4ccccc4n23)cc1,11,51*,110*,3,1,-9
Cc1ccc(-n2c(C)cc(=O)cc2C)cc1[N+](=O)[O-],2,nt,25,nt,nt,3
Cc1cccc(N2CCN(C(=O)C3CCN(c4nnc(-n5cccc5)s4)CC3)CC2C)c1 (stereo not drawn),2,15,-14,45*,6,-3
N#C/C(=C/c1ccc(N2CCCCCC2)o1)c1ccc(Cl)cc1,1,-6,-299,-1,1,7
Cc1ccc(CCNC(=O)c2nc(CS(=O)(=O)c3ccc(Cl)cc3)no2)cc1,4,nt,22,nt,nt,-18
C=CCc1cc(Cl)ccc1OCCOCCNCCOC,1,6,20,9,-1,-20
O=C(CCSc1nc2ccccc2s1)N/N=C/c1c(O)ccc2ccccc12,2,52*,66*,4,1,-11
S=C(Nc1ccc(Cl)cc1)N1CCN(Cc2ccccc2)CC1,3,2,-10,49*,28*,-6
CC(=O)Nc1ccc(NS(=O)(=O)c2ccc(-c3cnc(C4CC4)o3)cc2)cc1,5,nt,-9,nt,nt,-13
COc1ccc(NC(=O)CCNS(=O)(=O)c2ccc(C)c(C)c2)cc1OC,4,nt,31,nt,nt,-18
OCC1(CCCc2ccccc2)CCN(Cc2cnc(N3CCOCC3)s2)CC1,-2,-8,-57,64*,-2,-23
O=C(N/N=C\c1cccc(Cl)c1)c1n[nH]c2c1CCCC2,4,-156,-152,7,1,-90
SMILES,IEC-6 tox,APP 5UTR inh,aSyn 5UTR inh,BaF3 parental,Ba/F3 V617F tox,KLF5 inhibitor
O=C(Nc1ccc(N2CCOCC2)cc1)c1cn2ccccc2n1,6,-108,65*,6,4,-90
C=CC[n+]1c(-c2ccc(Cl)cc2Cl)csc1Nc1ccc(NC(C)=O)cc1,6,16,94*,3,2,11
CCC(C)n1ncn(-c2ccc(N3CCN(c4ccc(OCC5COC(Cn6cncn6)(c6ccc(Cl)cc6Cl)O5)cc4)CC3)cc2)c1=O (stereo not drawn),4,nt,100*,-6,4,-33
COc1ccc(C(=O)/C=C/C(=O)N(CC(=O)NC2CCCCC2)Cc2ccccc2)c(O)c1,-5,73*,67*,7,-2,-38
CCCCc1nc(SCC(=O)Nc2ccc(S(N)(=O)=O)cc2)n[nH]1,-3,8,11,7,2,-49
CC1=C(C)/C(=N\OS(=O)(=O)c2ccccc2)C=CC1=O,-5,74*,-80,91*,91*,-36
CN1C=C/C(=C\c2cc[n+](C)c3ccccc23)c2ccccc21,6,32,74*,51*,19,-6
O=C(NC1CCCCNC1=O)c1ccccc1 (stereo not drawn),3,nt,-6,-1,-3,-11
O=c1cccc2c1c1cc[nH]c3ccc(=O)n2c31,nt,nt,79*,nt,nt,nt
Cc1ccc(C)c(N2CCN(C(=O)c3ccc(NC4=NC5CS(=O)(=O)CC5S4)cc3)CC2)c1 (stereo not drawn),7,nt,-19,nt,nt,-2
O=c1cc2oc3cc(O)c(O)cc3c(-c3ccccc3[N+](=O)[O-])c-2cc1O,12,nt,71*,nt,nt,-4
C=CCOc1cccc(C(=O)N2CCC(CCC(=O)NC3CC3)CC2)c1,-3,nt,0,nt,nt,-18
N#CCSc1nc2ccccc2c2nc3ccccc3n12,5,21,-19,49*,63*,-22
Cc1[nH]c2ccccc2c1SCC(=O)NNC(=O)Nc1ccc(OC(F)(F)F)cc1,0,nt,25,-2,-5,4
Cc1ccc(C(=O)N/C(=C\c2ccc(-c3ccc(Cl)cc3)o2)C(=O)NCCCN(C)C)cc1,44*,2,?,104*,16,-23
CCOC(=O)c1ccc(NC(=O)Cn2nnc3ccccc32)cc1,-2,-71,nt,59*,-3,-203
O=c1nc2ccccc2c2n1CC(CN1CCN(C(c3ccccc3)c3ccccc3)CC1)N2 (stereo not drawn),-1,-9,-7,4,-2,-17
COc1ccc(N2CC(C(=O)N/N=C/c3ccc(C)cc3)CC2=O)cc1 (stereo not drawn),16,83*,-23,5,7,21
COc1cc2c(cc1O)CC[C@@H]1[C@@H]2CC[C@]2(C)[C@@H](O)CC[C@@H]12,74*,93*,75*,78*,76*,57
c1csc(C2Nc3cccc4cccc(c34)N2)c1,-3,27,2,33*,11,15
O=[N+]([O-])c1ccc(N/N=C/c2c[nH]c3ccccc23)cc1,11,8,-139,32*,52*,-11
COc1cc([C@@H]2c3cc4c(cc3[C@@H](NC3CCN(Cc5ccccc5)CC3)[C@H]3COC(=O)[C@H]23)OCO4)cc(OC)c1O,nt,nt,103*,nt,nt,nt
Cc1nnc(SCC(=O)N2CCCC(N3CCN(c4ccc(F)cc4)CC3)C2)o1 (stereo not drawn),-1,nt,1,nt,nt,-7
